Molecules are shown by their SMILES. Records with an inconclusive call do not appear. Where a call stands in place of a potency, no number is given. The source made the active and inactive calls. Unless noted, calls come from the whole dose curve; as a rule, active = well fitted curve in the direction sought with a large enough effect in the repeat runs; inconclusive = weak or mixed curves; inactive = no such curve, though single readings can be large; an effect the other way counts as inactive or inconclusive.

The values that follow come from PubChem BioAssay (Tox21).

For the first experiment, the target named is Estrogen receptor (Homo sapiens) (UniProt P03372). Description: qHTS assay to identify small molecule antagonists of the estrogen receptor alpha (ER-alpha) signaling pathway using the BG1 cell line in the presence of 0.1 nM 17-beta-estradiol (AID 1259244). Note: nearly all actives have a fitted effect of over 50% in size. The settings on record: VM7Luc4E2 (BG1) ERE-luciferase, antagonist mode, 0.1 nM E2, 22 h; series mostly up to 92.4 µM. Put shortly: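 Cells: VM7Luc4E2, endogenous ER-alpha, 4x ERE-luc stable. Pre-culture 5 d, phenol red-free, charcoal-stripped FBS. Plated 24 h, compound + E2 0.1 nM final, 22 h 37C/5% CO2. Readout ONE-Glo luminescence.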
Estrogen receptor (Homo sapiens), sequence (P03372 whole entry, looked up): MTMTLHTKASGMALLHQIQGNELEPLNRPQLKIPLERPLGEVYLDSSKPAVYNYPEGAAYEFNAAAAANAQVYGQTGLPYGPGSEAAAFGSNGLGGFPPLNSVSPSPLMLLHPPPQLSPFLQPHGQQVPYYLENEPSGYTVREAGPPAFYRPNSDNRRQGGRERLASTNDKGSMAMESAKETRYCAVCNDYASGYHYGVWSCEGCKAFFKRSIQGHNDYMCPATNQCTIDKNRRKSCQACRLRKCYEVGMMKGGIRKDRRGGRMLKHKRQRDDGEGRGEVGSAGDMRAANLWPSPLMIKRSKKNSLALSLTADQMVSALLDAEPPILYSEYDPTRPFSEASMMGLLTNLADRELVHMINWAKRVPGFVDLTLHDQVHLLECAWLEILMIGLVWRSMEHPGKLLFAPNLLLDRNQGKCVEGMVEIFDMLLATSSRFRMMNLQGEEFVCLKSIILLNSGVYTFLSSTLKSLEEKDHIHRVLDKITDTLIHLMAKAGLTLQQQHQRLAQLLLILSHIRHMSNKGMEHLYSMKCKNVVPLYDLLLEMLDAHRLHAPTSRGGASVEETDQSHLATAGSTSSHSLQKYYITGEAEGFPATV
On the technique in general: In qHTS, concentration-response curves come from the screen itself.
For the molecule `CC(C)NCC(O)c1ccc(N)c(C#N)c1` (stereo not drawn), the Potency result was “inactive”.

Take `Cc1cc(C)nc(Nc2ccccc2)n1`: the Potency result is “inactive”.

Consider `C(CCOCC1CO1)COCC1CO1` (stereo not drawn), for which the Potency entry is “inactive”.

Consider `Cc1ncsc1CCCl`, for which the Potency result was “inactive”.

Turning to `N#Cc1ccncc1`, the Potency entry was “inactive”.

Consider `CCC(C)n1c(=O)[nH]c(C)c(Br)c1=O` (stereo not drawn), for which the Potency entry was “inactive”.

Regarding `O=C(Oc1ccc(Br)cc1)N1CCN2CCC1CC2`, the Potency result is “inactive”.

Turning to `CCOP(=S)(OCC)Oc1nc(Cl)n(C(C)C)n1`, the Potency entry is “inactive”.

Turning to `CC(=O)CCc1ccc2c(c1)OCO2`, the Potency entry is “inactive”.

Test system in another experiment: not listed separately
Put plainly: qHTS assay to identify small molecule phospholipidosis (PLD) inducers (AID 1259344; active = well fitted curve in the direction sought with a large enough effect; an effect the other way counts as inactive or inconclusive). The settings on record: HepG2 phospholipidosis, LipidTOX Red imaging, 24 h; series mostly up to 38.3 µM. In outline: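 Phospholipidosis is scored by imaging LipidTOX-stained pits in HepG2 cells exposed to compound for 24 h at 37 C; pit counts and integrated intensities per well and per cell serve as outputs.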
Regarding `CCC1(c2ccccc2)C(=O)NC(=O)NC1=O`, the result was inactive.

Consider `Clc1cccc(N2CCNCC2)c1`, for which the outcome was inactive.

Take `COc1cc2c(cc1OC)[C@@]13CCN4CC5=CCO[C@H]6CC(=O)N2[C@H]1[C@H]6[C@H]5C[C@H]43`: the molecule was called inactive.

Turning to `[O]=[Cd]`, the outcome was inactive.

For the molecule `CC(C)NCC(O)c1ccc(N)c(C#N)c1` (stereo not drawn), the call was inactive.

With `Cc1ncsc1CCCl`, the outcome was inactive.

Consider `C[C@H]1CCC[C@H](O)CCCCCc2cc(O)cc(O)c2C(=O)O1`, for which the result was inactive.

Test system in a further experiment: not listed separately
Put plainly: qHTS assay to identify small molecule HDAC inhibitors (AID 1259364). Note: top concentration of the series differs between compounds; nearly all actives have a fitted effect of over 45% in size. The settings on record: HCT-116 HDAC-Glo I/II luminescence, 2 h; series mostly up to 92.4 µM. In outline:
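Luminescence from a cell-permeant luminogenic class I/II HDAC substrate reports endogenous deacetylase activity in intact HCT-116 cells treated with compounds for 2 h.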
`CNC(=O)Oc1ccc(N(C)C)c(C)c1`: the Potency entry was “inactive”.

`CCC1(c2ccccc2)C(=O)NC(=O)NC1=O`: the Potency entry was “inactive”.

On to `COC(=O)c1ccccc1S(=O)(=O)NC(=O)Nc1nc(C)cc(C)n1`, for which the Potency result was “inactive”.

`COc1cc(OC)nc(NC(=O)NS(=O)(=O)c2ncccc2C(=O)N(C)C)n1`: the Potency result is “inactive”.

Turning to `ClCC(Cl)Cl`, the Potency result was “inactive”.

Consider `Clc1cccc(N2CCNCC2)c1`, for which the Potency result was “inactive”.

As for `CCOP(=S)(OCC)SCSP(=S)(OCC)OCC`, the Potency entry was “inactive”.

Turning to `COc1cc2c(cc1OC)[C@@]13CCN4CC5=CCO[C@H]6CC(=O)N2[C@H]1[C@H]6[C@H]5C[C@H]43`, the Potency result is “inactive”.

For the molecule `CCS(=O)(=O)CCSP(=O)(OC)OC`, the Potency entry was “inactive”.

`O=C1CN2CCOC2(c2ccccc2Cl)c2cc(Cl)ccc2N1` (stereo not drawn): the Potency result was “inactive”.

Regarding `CCOP(=O)(N=C1SCCS1)OCC`, the Potency entry is “inactive”.

Turning to `N#CC(CCc1ccc(Cl)cc1)(Cn1cncn1)c1ccccc1` (stereo not drawn), the Potency entry is “inactive”.

Regarding `COc1cccc2c1cc([N+](=O)[O-])c1c(C(=O)O)cc3c(c12)OCO3`, the Potency result was “inactive”.

As for `CC(=O)C(Cl)Cl`, the Potency result was “inactive”.

Consider `COc1cc(OC)nc(Sc2cccc(Cl)c2C(=O)O)n1`, for which the Potency entry is “inactive”.

`COc1cc(OC)nc(NC(=O)NS(=O)(=O)c2ncccc2OCC(F)(F)F)n1`: the Potency entry is “inactive”.

As for `[O]=[Cd]`, the Potency entry is “inactive”.

`C=CCC1=C(C)[C@@H](OC(=O)[C@@H]2[C@@H](C=C(C)C)C2(C)C)CC1=O`: the Potency result was “inactive”.

In the case of `N#CCNCC#N`, the Potency entry was “inactive”.

Regarding `CCCSC(=O)Cl`, the Potency entry is “inactive”.

For `Nc1cc2c3c(c1)C(c1ccccc1)=N[C@@H](NC(=O)c1cccnc1)C(=O)N3CC2`, the Potency entry was “inactive”.

Take `C(CCOCC1CO1)COCC1CO1` (stereo not drawn): the Potency result is “inactive”.

Take `Cc1ncsc1CCCl`: the Potency result is “inactive”.

In the case of `C[C@H]1CCC[C@H](O)CCCCCc2cc(O)cc(O)c2C(=O)O1`, the Potency result is “inactive”.

For the molecule `CNC(=O)Oc1cccc(C(C)C)c1`, the Potency result is “inactive”.

`CCC(C)n1c(=O)[nH]c(C)c(Br)c1=O` (stereo not drawn): the Potency entry is “inactive”.

Take `Fc1ccc(C2(Cn3cncn3)OC2c2ccccc2Cl)cc1` (stereo not drawn): the Potency entry is “inactive”.

For the molecule `O=C(Oc1ccc(Br)cc1)N1CCN2CCC1CC2`, the Potency result is “inactive”.

For `CCOP(=S)(OCC)Oc1nc(Cl)n(C(C)C)n1`, the Potency result was “inactive”.

`CC(=O)CCc1ccc2c(c1)OCO2`: the Potency entry was “inactive”.

Test system in the next experiment: not listed separately
Put plainly: qHTS assay to identify small molecule HDAC inhibitors - cell viability counter screen (AID 1259365). Note: nearly all actives have a fitted effect of over 50% in size. As to conditions: HCT-116 viability, CellTiter-Glo ATP luminescence, 2 h; series mostly up to 92.4 µM. In outline:
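Cytotoxicity was gauged in wild-type HCT-116 cells after a brief 2hr treatment with DMSO-dissolved compounds at 37C and 5% CO2, using CellTiter-Glo luminescence developed for 30min at room temperature.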
Consider `CNC(=O)Oc1ccc(N(C)C)c(C)c1`, for which the molecule was called inactive.

Turning to `CCC1(c2ccccc2)C(=O)NC(=O)NC1=O`, the molecule was called inactive.

`COC(=O)c1ccccc1S(=O)(=O)NC(=O)Nc1nc(C)cc(C)n1`: the molecule was called inactive.

`COc1cc(OC)nc(NC(=O)NS(=O)(=O)c2ncccc2C(=O)N(C)C)n1`: the molecule was called inactive.

For the molecule `ClCC(Cl)Cl`, the result was inactive.

As for `Clc1cccc(N2CCNCC2)c1`, the molecule was classed as inactive.

Take `CCOP(=S)(OCC)SCSP(=S)(OCC)OCC`: the molecule was called inactive.

As to `COc1cc2c(cc1OC)[C@@]13CCN4CC5=CCO[C@H]6CC(=O)N2[C@H]1[C@H]6[C@H]5C[C@H]43`, the molecule was classed as inactive.

Take `CCS(=O)(=O)CCSP(=O)(OC)OC`: the molecule was called inactive.

Consider `O=C1CN2CCOC2(c2ccccc2Cl)c2cc(Cl)ccc2N1` (stereo not drawn), for which the outcome was inactive.

Take `CCOP(=O)(N=C1SCCS1)OCC`: the molecule was called inactive.

Turning to `N#CC(CCc1ccc(Cl)cc1)(Cn1cncn1)c1ccccc1` (stereo not drawn), the result was inactive.

Consider `CC(C)(C)C(=O)C(Oc1ccc(Cl)cc1)n1cncn1` (stereo not drawn), for which the molecule was called inactive.

Take `CC(=O)CC(c1ccc(Cl)cc1)c1c(O)c2ccccc2oc1=O` (stereo not drawn): the outcome was inactive.

With `CC(=O)C(Cl)Cl`, the outcome was inactive.

With `ClC(Cl)C(Cl)Cl`, the call was inactive.

For `COc1cc(OC)nc(Sc2cccc(Cl)c2C(=O)O)n1`, the outcome was inactive.

`COc1cc(OC)nc(NC(=O)NS(=O)(=O)c2ncccc2OCC(F)(F)F)n1`: the result was inactive.

In the case of `[O]=[Cd]`, the call was inactive.

Consider `C=CCC1=C(C)[C@@H](OC(=O)[C@@H]2[C@@H](C=C(C)C)C2(C)C)CC1=O`, for which the result was inactive.

`N#CCNCC#N`: the result was inactive.

Take `CCCSC(=O)Cl`: the outcome was inactive.

For the molecule `CCC(Cl)[N+](=O)[O-]` (stereo not drawn), the outcome was inactive.

As to `O=[N+]([O-])c1cc(Cl)c(Cl)c(Cl)c1`, the molecule was classed as inactive.

Regarding `Nc1cc2c3c(c1)C(c1ccccc1)=N[C@@H](NC(=O)c1cccnc1)C(=O)N3CC2`, the result was inactive.

Consider `CC(C)NCC(O)c1ccc(N)c(C#N)c1` (stereo not drawn), for which the outcome was inactive.

Regarding `Cc1cc(C)nc(Nc2ccccc2)n1`, the result was inactive.

With `C(CCOCC1CO1)COCC1CO1` (stereo not drawn), the result was inactive.

`Cc1ncsc1CCCl`: the call was inactive.

On to `C[C@H]1CCC[C@H](O)CCCCCc2cc(O)cc(O)c2C(=O)O1`, for which the outcome was inactive.

Regarding `CNC(=O)Oc1cccc(C(C)C)c1`, the molecule was classed as inactive.

In the case of `N#Cc1ccncc1`, the result was inactive.

Regarding `CCC(C)n1c(=O)[nH]c(C)c(Br)c1=O` (stereo not drawn), the call was inactive.

On to `Fc1ccc(C2(Cn3cncn3)OC2c2ccccc2Cl)cc1` (stereo not drawn), for which the molecule was classed as inactive.

In the case of `O=C(Oc1ccc(Br)cc1)N1CCN2CCC1CC2`, the molecule was called inactive.

Take `CCOP(=S)(OCC)Oc1nc(Cl)n(C(C)C)n1`: the outcome was inactive.

Turning to `CC(=O)CCc1ccc2c(c1)OCO2`, the result was inactive.
